Out of some 340,000 compounds screened, about 1,700 (0.5%) were called active. Rule as the data show it: active = inhibition above about 36%; inactive = the rest. The sample as a whole holds a higher share of actives than the screen did.
The compounds below were run against Serine protease HTRA1 (Homo sapiens) (UniProt Q92743) (assay: inhibition of human HTRA1 peptidase – biochemical, fluorescence polarization, HTS, primary screen (AID 504803;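 also: 0% = enzyme with DMSO and 100% = wells lacking enzyme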)). Conditions: recombinant HTRA1, FP-rhodamine activity-based probe, at 5.96 µM, stronger effect = higher value.
Serine protease HTRA1 (Homo sapiens), sequence (Q92743 whole entry, looked up): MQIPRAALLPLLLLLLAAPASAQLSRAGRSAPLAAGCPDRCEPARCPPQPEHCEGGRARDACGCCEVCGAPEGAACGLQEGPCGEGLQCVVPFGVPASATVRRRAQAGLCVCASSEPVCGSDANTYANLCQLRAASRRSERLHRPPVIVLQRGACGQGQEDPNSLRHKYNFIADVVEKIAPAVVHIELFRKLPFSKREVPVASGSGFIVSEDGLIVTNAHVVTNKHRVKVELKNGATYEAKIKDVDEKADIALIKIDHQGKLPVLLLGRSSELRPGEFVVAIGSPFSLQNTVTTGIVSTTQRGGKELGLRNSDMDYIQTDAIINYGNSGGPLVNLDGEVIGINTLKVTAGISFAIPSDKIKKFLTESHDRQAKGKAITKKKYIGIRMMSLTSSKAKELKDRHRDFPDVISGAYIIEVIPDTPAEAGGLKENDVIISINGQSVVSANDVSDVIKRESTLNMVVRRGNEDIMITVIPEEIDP
For Cc1cc(/C=N/NC(=O)CC2(C)OCCO2)c(C)n1-c1ccc(Cl)c(Cl)c1, the inhibition was 2.74% (inactive).
In the case of COc1cc2c(cc1OC)C(c1ccccc1Br)NC(=O)C2 (stereo unspecified), the inhibition is reported as -6.31% (inactive).
For CSc1ncnc2c1ncn2CCCNCc1ccco1, the inhibition was 8.47% (inactive).
With CC(C)(C)c1nnc(NC(=O)C2c3ccccc3Oc3ccccc32)s1 the inhibition was -41.3% (inactive).
In the case of Brc1ccccc1C1Nc2cccc3cccc(c23)N1, the inhibition is reported as 59.2% (active).
Cc1cc(Cl)ccc1C(=O)C1CCCN(C(=O)c2ccc3c(c2)OCO3)C1 (stereo unspecified) was tested, and the inhibition was -4.58% (inactive).
For O=C(NCCN1CCOCC1)c1ccc2c(c1)N(Cc1cccc(Cl)c1)C(=O)c1ccccc1S2(=O)=O, the inhibition was -8.45% (inactive).
With COC(=O)c1ccccc1N=NNc1ccc([N+](=O)[O-])cc1 the inhibition was 3.36% (inactive).
In the case of COc1ccc(NCCc2ccccn2)cc1, the inhibition is reported as 3.17% (inactive).
Cc1cc(Nc2ccccc2)n(C(=O)c2ccc(N)cc2)n1 was tested, and the inhibition was -10.8% (inactive).
In the case of Cc1ccc(-c2nc3ccc(Cl)cn3c2Cc2ccccc2)cc1, the inhibition is reported as -74.4% (inactive).
For Nc1ccccc1-c1nc2ccncc2[nH]1, the inhibition was -6.2% (inactive).
In the case of CCc1nc2c(=O)[nH]cnc2o1, the inhibition is reported as 5.91% (inactive).
In the case of O=C1c2ccccc2C(=O)c2c1cccc2N1CCN(CCO)CC1, the inhibition is reported as 9.89% (inactive).
O=C(O)c1ccc(N/N=C/c2cn(-c3ccccc3)nc2-c2cccs2)cc1 was tested, and the inhibition was -11.3% (inactive).
In the case of Cc1ccc(-c2ccc(CN3C(C)C(=O)N(Cc4cn(CCC5OCCCO5)nn4)CCS3(=O)=O)cc2)cc1 (stereo unspecified), the inhibition is reported as -6.77% (inactive).
In the case of O=Nc1c(O)cc(O)c2ccccc12, the inhibition is reported as 42.4% (active).
For O=C1CSC(=S)N1/N=C/c1ccc(O)c([N+](=O)[O-])c1, the inhibition was 13.7% (inactive).
In the case of COc1ccc(C(=O)Nc2cccc(/C=C(/CCC(=O)O)c3nc4ccccc4s3)c2)cc1, the inhibition is reported as -96.2% (inactive).
Cc1ccc(Nc2nc(-c3ccc(O)cc3O)cs2)nc1 was tested, and the inhibition was 37.1% (active).
With Cc1cc(/C=N/Nc2ccc([N+](=O)[O-])cn2)c(C)n1-c1cccc(C(=O)O)c1 the inhibition was 40.5% (active).
In the case of N#Cc1ccsc1NC(=O)CN1CCN(S(=O)(=O)c2cc(Cl)ccc2Cl)CC1, the inhibition is reported as -36.8% (inactive).
O=C(COC(=O)CCc1c[nH]c2ccccc12)Nc1cccc(Cl)c1 was tested, and the inhibition was -2.43% (inactive).
CNC(=S)NNC(=O)c1oc2nc(-c3ccccc3)cc(-c3ccco3)c2c1N was tested, and the inhibition was 51.7% (active).
For CCN(CC)c1ccc(/C=N/NC(=O)c2cnccn2)c(O)c1, the inhibition was 11.4% (inactive).
For CC(=O)Nc1ccc(S(=O)(=O)N2CCCC2C(=O)O)cc1 (stereo unspecified), the inhibition was 2% (inactive).
With Cc1noc(C)c1S(=O)(=O)N(C)C[C@H]1OCCCC[C@@H](C)Oc2ccc(NC(=O)CCCN(C)C)cc2C(=O)N([C@H](C)CO)C[C@@H]1C the inhibition was 1.73% (inactive).
In the case of O=c1[nH]c(/C=C/c2cccc(Br)c2)nc2ccccc12, the inhibition is reported as -1.32% (inactive).
In the case of C[C@H](O)[C@@H]1C(=O)N2CCc3c([nH]c4ccccc34)[C@@H]2C[C@@H]1N(C)C(=O)Nc1ccc(F)cc1, the inhibition is reported as -1.56% (inactive).
With CCOc1ccc(CCN2C(=O)c3cccnc3C2=O)cc1OCC the inhibition was -1.21% (inactive).
Oc1c(CN2CCCC2)cc(COCc2ccccc2)c2cccnc12 was tested, and the inhibition was 49.2% (active).
In the case of COc1cccc2c(O)cc(=O)n(C)c12, the inhibition is reported as -0.49% (inactive).
In the case of COc1cc(C)cc(CN2CCC(Cc3ccccc3)CC2)c1O, the inhibition is reported as 4.82% (inactive).
For CC(=O)c1ccc(N2CCN(C(=O)CCc3ccccc3)CC2)cc1, the inhibition was 2.82% (inactive).
For COc1ccc(-c2ccc3[nH]c4c(c3c2)CCN2C[C@H]3[C@H](C)ON(C)[C@H]3C[C@@H]42)cc1, the inhibition was 6.55% (inactive).
With NC(=S)NN=Cc1ccc(OC(=O)COc2cc(Cl)c(Cl)cc2Cl)cn1 the inhibition was -2.79% (inactive).
With Cc1ccc(/C=N/NC(=S)NC2CCCCC2)o1 the inhibition was 5.44% (inactive).
CCC(C)Cn1c(O)cc2nn(-c3nc4ccccc4s3)c(=O)c-2c1C (stereo unspecified) was tested, and the inhibition was 61.1% (active).
Cc1ccc(CCNC(=O)CN2C(=O)CSc3ccc(S(=O)(=O)N4CCOCC4)cc32)cc1 was tested, and the inhibition was -3.89% (inactive).
With Cc1cc(C)nc(N/N=C/c2c(CO)cnc(C)c2O)n1 the inhibition was 4.05% (inactive).
In the case of c1ccc(CSc2nnc(-c3ccco3)c(-c3ccco3)n2)cc1, the inhibition is reported as 42.8% (active).
For CC(=O)Oc1cccc(N2C(=O)CC(Nc3ccc(N4CCOCC4)cc3)C2=O)c1 (stereo unspecified), the inhibition was 51.5% (active).
For COCOCCn1cc(CN2CCS(=O)(=O)N(Cc3ccc(-c4ccc(OC)cc4)cc3)C(CC(C)C)C2=O)nn1 (stereo unspecified), the inhibition was -16.7% (inactive).
With NC(=O)CSC1=Nc2ccccc2C2=NC(CCC(=O)NCc3ccc(F)cc3)C(=O)N12 (stereo unspecified) the inhibition was 1.09% (inactive).
With O=C(c1cc(S(=O)(=O)N2CCOCC2)ccc1Cl)N1CCOCC1 the inhibition was 2.81% (inactive).
For CCN(CC)c1ccc(/C=N/Nc2nc(C)cc(C)n2)c(O)c1, the inhibition was 63.8% (active).
With O=C(N/N=C/c1cccnc1)c1cc2ccccc2cc1O the inhibition was 41% (active).
O=C1OCCC1=COCCCCOC=C1CCOC1=O was tested, and the inhibition was -3.04% (inactive).
In the case of CCC(Oc1ccccc1)C(=O)OCC(=O)Nc1c(C)nn(-c2ccccc2)c1C (stereo unspecified), the inhibition is reported as -6.47% (inactive).
For C[C@H]1CN([C@@H](C)CO)C(=O)CCCn2cc(nn2)CO[C@@H]1CN(C)C(=O)Nc1ccccc1, the inhibition was 2.55% (inactive).
In the case of CC(C)C1CCN(C(=O)C2CCC(=O)N(C3CCCCCC3)C2)CC1 (stereo unspecified), the inhibition is reported as 4.4% (inactive).
With CC(C)N=C1CCCC1C(=S)SSC(=S)C1CCCC1=NC(C)C (stereo unspecified) the inhibition was 13.4% (inactive).
For O=S(=O)(NCCNS(=O)(=O)c1ccccc1)c1ccccc1, the inhibition was 4.81% (inactive).
In the case of CN1c2ccc(C=O)c3c(C=O)ccc(c23)N(C)C1(C)C, the inhibition is reported as 53.2% (active).
In the case of COc1ccc(S(=O)(=O)Nc2ccccc2C(=O)N2CCCC2)cc1C, the inhibition is reported as 1.39% (inactive).
For C[C@@H]1CN([C@@H](C)CO)C(=O)CCCn2nncc2CO[C@H]1CN(C)C(=O)Nc1ccc(C(F)(F)F)cc1, the inhibition was -1.93% (inactive).

From PubChem BioAssay AID504803 (The Scripps Research Institute Molecular Screening Center, 2011)
